# Test results taken from PubChem BioAssay (Tox21).
# Where “and” joins values, the source holds several entries; their conditions need not be identical. Equal values may be shown once. Results filed as inconclusive are left out. Where a call stands in place of a potency, no number is given. Where a structure was tested more than once in an assay, its records may differ in their call. Calls of active or inactive are those of the source. Calls come from the whole dose curve; as a rule, active = well fitted inhibition curve with a large enough effect in the repeat runs; inconclusive = weak or mixed curves, or effect the other way; inactive = no such curve, though single readings can be large or run the other way.
# Molecular target: Nuclear receptor subfamily 1 group I member 3 (Homo sapiens) (UniProt Q14994)
# Sequence (Q14994 whole entry, looked up): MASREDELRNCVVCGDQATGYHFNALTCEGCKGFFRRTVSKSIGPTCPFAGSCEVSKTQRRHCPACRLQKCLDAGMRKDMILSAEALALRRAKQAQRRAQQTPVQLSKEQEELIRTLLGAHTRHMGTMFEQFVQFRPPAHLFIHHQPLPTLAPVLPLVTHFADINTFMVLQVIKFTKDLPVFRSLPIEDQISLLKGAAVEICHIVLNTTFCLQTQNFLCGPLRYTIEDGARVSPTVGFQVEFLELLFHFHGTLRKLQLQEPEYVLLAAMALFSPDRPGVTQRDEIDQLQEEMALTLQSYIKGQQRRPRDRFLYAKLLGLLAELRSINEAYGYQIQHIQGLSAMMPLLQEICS
# Assay: qHTS assay to identify small molecule antagonists of the constitutive androstane receptor (CAR) signaling pathway (AID 1224838);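 note: HepG2 cells stably expressing hCAR with CYP2B6 luciferase reporter stimulated by CITCO; nearly all actives have a fitted effect of over 40% in size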
# Settings: HepG2-CYP2B6-hCAR luciferase, CITCO-stimulated, 24 h; series mostly up to 92.4 µM; activity, negative = inhibition: at the top concentration
# From the text: U.S. Tox21 Program National Center for Advancing Translational Sciences [NCATS] NIH Chemical Genomics Center [NCGC] U.S. Environmental Protection Agency [EPA] National Institutes of Environmental Health Sciences [NIEHS] National Toxicology Program [NTP] U.S. Food and Drug Administration [FDA] Tox21 Assay Overview: The constitutive androstane receptor (CAR) is a nuclear receptor which regulates multiple drug metabolizing enzymes (DMEs) and transporters. Activating CAR will generally increase the transcription and subsequent translation of CYP2B6 and CYP3A4. These two DMEs represent about 50% of the drug metabolizing potential in the body. When CAR is deactivated, the metabolizing potential in the body will decrease, subsequently increasing the toxicity in the body or lowering the therapeutic potential of a pro-drug. Recently, there have also been studies performed indicating CARs role in energy metabolism and cancer therapy. Therefore, inhibiting CARs activity could have a potential effect on diabetes and cancer. Identifying environmental toxins and compounds which modulate CAR, through the use of the Tox21 10K compound collection, will be an important step in determining the toxicity and potential therapeutic effects these factors will have on the human body.
# Tox21 Assay Protocol Summary: A double-stable (hCAR and CYP2B6-2.2kb) transfected cell line, derived from human hepatoma (HepG2) cells, was utilized for the duration of the quantitative high-throughput screens. The HepG2-CYP2B6-hCAR cells suspended in DMEM culture medium supplemented with 10% FBS, 5 ug/mL blasticidin, 0.5 mg/mL geneticin, 100 U/mL penicillin and 100 ug/mL streptomycin were dispensed at 2500 cells/4 uL/well in 1536-well white solid bottom plates using a Multidrop Combi. After the assay plates were incubated at 37 C/5% CO2 for 4 hrs, 23 nL of compounds at 15 concentrations (from 5-48 columns) or positive control (from 1 to 4 columns) were transferred to the assay plates using a Pintool station. One uL of CITCO, was added using a Flying Reagent Dispenser to generate a final concentration of 50 nM CITCO inside each well. After a 24 hr incubation period at 37 C/5% CO2, four uL of ONE-Glo reagent was added into the assay plates using a Flying Reagent Dispenser. After a 30 min incubation period at room temperature, the luminescence intensity in the assay plates was measured using a ViewLux plate reader.
# Potency is the fitted concentration of half-maximal effect.
Compound,Potency,"activity, negative = inhibition"
NS(=O)(=O)O,inactive,
Cc1ncc([N+](=O)[O-])n1CCO,inactive,
NC1CCCCC1,inactive,
CCCC[P+](CCCC)(CCCC)CCCC,inactive,
CN(N=O)C(=O)N[C@@H]1[C@@H](O)[C@H](O)[C@@H](CO)O[C@@H]1O,inactive,
O=C1OC2(c3ccccc31)c1cc(Br)c(O)c(Br)c1Oc1c2cc(Br)c(O)c1Br,,-14.2% [at 42.5 µM] (inactive)
CC(C)C(=O)Nc1ccc([N+](=O)[O-])c(C(F)(F)F)c1,inactive,
O=C1NC(=O)C(c2ccccc2)(c2ccccc2)N1,inactive,
CN1CCc2cccc3c2[C@H]1Cc1ccc(O)c(O)c1-3,inactive,
CCCCCCCCCCCCCCCC[N+](C)(C)Cc1ccccc1,,-5.34% [at 42.5 µM] (inactive)
NC(=O)n1c(O)c(C(=O)c2cccs2)c2cc(Cl)ccc21,,62.4% [at 42.5 µM] (inactive)
NC(=O)c1cccnc1,inactive,
Nc1c2c(nc3ccccc13)CCCC2,54.5 µM (active) and 43.3 µM (active) and inactive,
CN(C)CCOC(C)(c1ccccc1)c1ccccn1 (stereo not given),inactive,
COc1ccc(OC(F)(F)F)cc1CN[C@H]1CCCN[C@H]1c1ccccc1,54.5 µM (active),
Cc1ncc([N+](=O)[O-])n1C,inactive,
Nc1ccc([N+](=O)[O-])cc1O,,33.5% (inactive)
Cc1cc(C)nc(NS(=O)(=O)c2ccc(N)cc2)n1,inactive,
CCCCCCc1ccc(O)cc1O,inactive,
Oc1ccccc1,inactive,

Compound,Potency,"activity, negative = inhibition"
CN1[C@@H]2CC(OC(=O)[C@H](CO)c3ccccc3)C[C@H]1[C@@H]1O[C@@H]12 (stereo not given in full),inactive,
Cc1cccc(C)c1,inactive,
CC(=O)C(=O)O,inactive,
CNNCc1ccc(C(=O)NC(C)C)cc1,inactive,
Cc1cc(=O)oc2cc(O)ccc12,inactive,
COc1ccc(C(Cl)=C(c2ccc(OC)cc2)c2ccc(OC)cc2)cc1,inactive,
CC(C)c1c(C(=O)Nc2ccccc2)c(-c2ccccc2)c(-c2ccc(F)cc2)n1CC[C@@H](O)C[C@@H](O)CC(=O)O,inactive,
CN1CCC[C@H]1c1cccnc1,inactive,
Nc1ccc(S(N)(=O)=O)cc1,27.4 µM (active) and inactive,
Cn1c(=O)c2c(ncn2C)n(C)c1=O,inactive,
COc1ccc2c(c1)c(CC(=O)O)c(C)n2C(=O)c1ccc(Cl)cc1,inactive,
O=S1(=O)OC(c2ccc(O)cc2)(c2ccc(O)cc2)c2ccccc21,inactive,
COc1cccc(O)c1O,,28.7% (inactive)
C=C(C)C(=O)OCC(C)O (stereo not given),inactive,
CN(C)C(=S)SC(=S)N(C)C,1.25 µM (active) and 1.54 µM (active) and 2.37 µM (active),
O=C(Nc1ncc([N+](=O)[O-])s1)c1cccs1,,30.8% [at 42.5 µM] (inactive)
CC(=O)CCC(=O)O,inactive,
CN[C@H]1CC[C@@H](c2ccc(Cl)c(Cl)c2)c2ccccc21,,16% [at 42.5 µM] (inactive)
C[C@](N)(Cc1ccc(O)c(O)c1)C(=O)O,inactive,
CCN(Cc1c(F)cccc1Cl)c1c([N+](=O)[O-])cc(C(F)(F)F)cc1[N+](=O)[O-],,-2.16% (inactive)
